Experimental findings from PubChem BioAssay are described below.

Where “and” joins values, the source holds several entries; their conditions need not be identical. Equal values may be shown once. Calls of active or inactive are those of the source.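 Rule for the calls, unless noted: active = compounds whose cell count with miR-34 switched on is under 0.7 times the count with it off; inactive = the rest.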

Test [1] can be described thus: EMT-state selective cytotoxicity in co-culture – imaging, PC-3E GFP, TEM4-18 mCherry, primary screen (AID 1345086;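 active = compounds killing one labelled cell type while sparing the other, by normalised counts and ratio limits, not self-fluorescent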;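 for all read-outs here: cells exposed to compound for 72 h before imaging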;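 for red/green cell ratio (normalised): normalised mesenchymal count divided by normalised epithelial count so high means epithelial killing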). Conditions: PC-3E GFP / TEM4-18 mCherry co-culture, imaging cell counts, at 1 µM; for red/green cell ratio (normalised): actives lie on both sides, counts scaled to control wells, 1 = unselective.
The nature of test [2]: viability loss with induced miR-34 in A549 – imaging, A549 dox-inducible miR-34, nuclei and caspase counts, primary screen (AID 1347080). Conditions: A549 miR-34 inducible, Hoechst nuclei count, 48 h.
The nature of test [3]: MELAS cybrid and Rieske KO viability enhancers – cell-based, MELAS cybrids, Rieske KO mouse fibroblasts, CellTiter-Glo, primary screen (AID 1508586;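 active = mean z-score across replicates of 1.96 or higher in either the MELAS or the Rieske mutant cell line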;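 note: z relative to plate mean and SD of compound and empty wells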). To be noted: low glucose. Background: In ATP-based viability assays light output follows the ATP content of the culture.
In test [4] the target is NAD(+) hydrolase SARM1 (Homo sapiens) (UniProt Q6SZW1). Kind of test: blocking NAD cleavage by SARM1 SAM-TIR – cell lysate, NAD-Glo luminescence (AID 1508614;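 active = compound whose remaining NAD level is above about 45 nM, limit read from the data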;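 note: higher remaining NAD means stronger inhibition of SARM1 NADase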). Conditions: SAM-TIR HEK293T lysate NADase, at 1 µM, stronger effect = higher value.
Chain of NAD(+) hydrolase SARM1 (Homo sapiens) (Q6SZW1 whole entry, looked up): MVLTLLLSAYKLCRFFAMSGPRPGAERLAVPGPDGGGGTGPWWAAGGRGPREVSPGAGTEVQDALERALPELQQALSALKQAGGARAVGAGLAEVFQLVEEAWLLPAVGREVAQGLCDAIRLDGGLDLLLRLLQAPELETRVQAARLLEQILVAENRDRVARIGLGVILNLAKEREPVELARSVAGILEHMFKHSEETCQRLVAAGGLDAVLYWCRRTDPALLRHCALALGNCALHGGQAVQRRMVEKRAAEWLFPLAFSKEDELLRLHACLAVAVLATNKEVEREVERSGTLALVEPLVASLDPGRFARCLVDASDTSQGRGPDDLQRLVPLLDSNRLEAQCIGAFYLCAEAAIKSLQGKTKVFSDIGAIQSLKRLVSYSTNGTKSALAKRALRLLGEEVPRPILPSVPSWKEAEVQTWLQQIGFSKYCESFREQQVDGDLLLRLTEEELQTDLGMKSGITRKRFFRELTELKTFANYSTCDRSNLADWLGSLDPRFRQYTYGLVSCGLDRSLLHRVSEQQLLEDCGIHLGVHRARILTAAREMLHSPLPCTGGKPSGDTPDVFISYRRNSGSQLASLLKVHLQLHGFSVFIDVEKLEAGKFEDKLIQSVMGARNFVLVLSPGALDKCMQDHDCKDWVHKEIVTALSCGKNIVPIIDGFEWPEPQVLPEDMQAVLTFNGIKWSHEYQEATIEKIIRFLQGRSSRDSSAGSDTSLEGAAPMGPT
Test [5] is described as follows: galactose survival enhancers in mitochondrial complex I cybrids – cell-based, galactose medium, ATP luminescence, primary screen (AID 1645843;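 active = z-score of at least 1.8 in each of two replicates, scored against plate mean and spread of sample wells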;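 note: positive z means more ATP and so rescue of galactose-driven cybrid death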). Conditions: complex I mutant cybrid cells, 72 h, stronger effect = higher value.
The nature of test [6]: compounds altering viability of human ES cells (AID 493140; call rule not given here;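 note: cells exposed to compounds for four days before counting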). Conditions: human embryonic stem cell survival screen; stronger effect = higher value.
Test [7] in a line: P. berghei load reduction in hepatocytes – cell-based, HepG2, luciferase luminescence, HepG2 viability, primary screen (AID 624349; in the data active = parasite load remaining mostly below about 12%, no sharp cut-off; inactive = mostly above about 10%;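 note: 100% = mean of DMSO negative control wells on the same plate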). To be noted: P. berghei liver stage in HepG2, luciferase luminescence, concentration not given here; parasite load remaining: stronger effect = lower value; viability: measured here: HepG2 viability without parasites.
Setting [8] is: measured here: epithelial PC-3E GFP cell survival.
[9] abbreviates: measured here: mesenchymal TEM4-18 mCherry cell survival.
Setting [10] is: stronger effect = lower value, cell number ratio, induced over uninduced.
Where [11] appears, read: measured here: relative caspase fold change +Dox/-Dox.
The mark [12] stands for this setting: measured here: total cells with miR-34 induction, stronger effect = lower value.
[13] abbreviates: measured here: total cells without miR-34 induction.
Where [14] appears, read: MELAS cybrid survival, CellTiter-Glo 48 h, stronger effect = higher value.
[15] abbreviates: Rieske KO mouse fibroblast survival, CellTiter-Glo 72 h.

On to `CCN(CC)CCOCCOC(=O)C(CC)(CC)c1ccccc1`, for which the red/green cell ratio (normalised) in test [1] was 1.07 (inactive). In addition, the normalised cell number in test [1] (setting [8]) stood at 0.85; in test [1] (setting [9]), 0.9. For the same compound, the fold change in test [2] (setting [10]) was 0.879 (inactive) and 0.86 (inactive); in test [2] (setting [11]) it was 0.849 and 0.967. For the same compound, the cell count in test [2] (setting [12]) was 7300 and 7460; in test [2] (setting [13]), 8310 and 8670. The results for the z-score in test [3] (setting [14]), in test [3] (setting [15]) and in test [5] were -0.986 (inactive), -0.272 and -0.65 (inactive), respectively. The remaining NAD in test [4] is 10 nM (inactive).

In the case of `CCOC(=O)COc1ccc2c(=O)cc(-c3ccccc3)oc2c1`, the red/green cell ratio (normalised) in test [1] was 0.96 (inactive). The normalised cell number in test [1] (setting [8]) was 0.88; in test [1] (setting [9]), 0.85. In addition, the fold change is 0.922 (inactive) in test [2] (setting [10]) and 0.974 in test [2] (setting [11]). Further, the cell count amounted to 8170 in test [2] (setting [12]) and 8860 in test [2] (setting [13]). Moreover, in test [4], the remaining NAD is 10 nM (inactive).

As to `C[C@H](N[C@@H](CCc1ccccc1)C(=O)O)C(=O)N1Cc2ccccc2C[C@H]1C(=O)O`, the red/green cell ratio (normalised) in test [1] is 0.82 (inactive). The normalised cell number in test [1] (setting [8]) turned out to be 1.1; in test [1] (setting [9]), 0.91. Further, the fold change is 0.868 (inactive) in test [2] (setting [10]) and 0.983 in test [2] (setting [11]). In addition, the cell count amounted to 8350 in test [2] (setting [12]) and 9630 in test [2] (setting [13]). Besides, the remaining NAD in test [4] is 10 nM (inactive).

Take `CC(C)Nc1ncccn1`: in test [1], the red/green cell ratio (normalised) is 0.89 (inactive). In addition, the normalised cell number in test [1] (setting [8]) worked out at 1.16; in test [1] (setting [9]), 1.03. The fold change in test [2] (setting [10]) was 0.885 (inactive); in test [2] (setting [11]), 0.978. The cell count in test [2] (setting [12]) came out at 8370; in test [2] (setting [13]), 9450. Moreover, in test [4], the remaining NAD is 10 nM (inactive).

For orientation: viability means a read-out of living cells in per cent, often relative to untreated cells. In the case of `Nc1ccccc1S(N)(=O)=O`, the survival in test [6] is 5.17 (inactive). Further, the parasite load remaining in test [7] was 63.3% (inactive). Further, the viability in test [7] turned out to be 93.8%. Besides, the red/green cell ratio (normalised) in test [1] was 0.77 (inactive). The normalised cell number in test [1] (setting [8]) amounted to 1.18; in test [1] (setting [9]) it was 0.91. The fold change in test [2] (setting [10]) is 0.888 (inactive); in test [2] (setting [11]) it was 1.35. Further, the results for the cell count in test [2] (setting [12]) and in test [2] (setting [13]) were 9840 and 11100, respectively. Also, the z-score is 0.695 (inactive) in test [3] (setting [14]) and -0.362 in test [3] (setting [15]).

On to `COc1cc(-c2ccc(N=Nc3ccc4c(S(=O)(=O)O)cc(S(=O)(=O)O)c(N)c4c3O)c(OC)c2)ccc1N=Nc1ccc2c(S(=O)(=O)O)cc(S(=O)(=O)O)c(N)c2c1O`, for which, in test [6], the survival is 5.92 (inactive). Further, the parasite load remaining in test [7] is 77.2% (inactive) and 55.6% (inactive). For the same compound, the viability in test [7] is 74.5% and 64.2%. Besides, in test [1], the red/green cell ratio (normalised) was 1.11 (inactive). Moreover, the normalised cell number in test [1] (setting [8]) stood at 1.16; in test [1] (setting [9]), 1.29. In addition, the fold change in test [2] (setting [10]) was 0.857 (inactive); in test [2] (setting [11]), 0.848. For the same compound, the cell count in test [2] (setting [12]) is 8930; in test [2] (setting [13]) it was 10400. Besides, the z-score in test [3] (setting [14]) was -1.41 (inactive); in test [3] (setting [15]) it was -1.32.

As to `C[N+](C)(CCOc1ccccc1)Cc1ccccc1`, in test [7], the parasite load remaining was 72.5% (inactive) and 56.2% (inactive). Besides, the viability in test [7] is 93.8% and 115%. Besides, in test [1], the red/green cell ratio (normalised) is 0.65 (inactive). Moreover, the results for the normalised cell number in test [1] (setting [8]) and in test [1] (setting [9]) were 1.19 and 0.77, respectively. Moreover, the fold change in test [2] (setting [10]) was 0.899 (inactive) and 0.879 (inactive); in test [2] (setting [11]), 1.23 and 5.07. Further, the cell count in test [2] (setting [12]) was 9230 and 11800; in test [2] (setting [13]), 10300 and 13400. The figures for the z-score in test [3] (setting [14]) and in test [3] (setting [15]) were 0.608 (inactive) and 0.271, respectively. The remaining NAD in test [4] is 10 nM (inactive).

On to `OCc1ccccc1`, for which, in test [1], the red/green cell ratio (normalised) is 0.94 (inactive). Besides, the figures for the normalised cell number in test [1] (setting [8]) and in test [1] (setting [9]) were 1.12 and 1.05, respectively. Further, the values for the fold change in test [2] (setting [10]) and in test [2] (setting [11]) were 0.891 (inactive) and 0.934, respectively. Moreover, the cell count in test [2] (setting [12]) stood at 8280; in test [2] (setting [13]) it was 9290. Further, in test [4], the remaining NAD is 10 nM (inactive).
